Results on 12 compounds are retold here after the supplement of paper PMC8975748.

Counter-ions that a name gives are not always drawn.

The subject of the experiment is Saccharomyces cerevisiae BY4741 SeMeCo community. In words: z-score of subpopulation abundance vs DMSO median, subpopulation auxotrophic for L; higher = larger share of this subpopulation than in DMSO controls. As to conditions: 10 µM; 24 h; SM minimal medium; subpopulation (auxotrophy): L. The method in brief:
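Cells of a Saccharomyces cerevisiae BY4741 community, carrying four plasmids that each restored one auxotrophy and encoded a distinct fluorescent protein, were pre-grown overnight to OD600 1.0 and diluted to 0.3. A 70 µl volume was added to 384-well plates acoustically predosed with library drugs (10 µM final) and grown 24 h in minimal SM medium. After paraformaldehyde fixation, automated confocal microscopy was used, with single-auxotroph fluorescent strains for thresholds and autofluorescence correction. The abundance of each subpopulation was scored as a z-score against the vehicle-well median.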
Consider `CN(C)[C@@H](CCOc1cccc2ccccc12)c1ccccc1` [Dapoxetine HCl], for which the “z-score of subpopulation abundance” value is 0.84. Regarding `CC(=O)Oc1ccccc1C(=O)O` [Aspirin], the “z-score of subpopulation abundance” value is -0.15. Turning to `C[C@@H]1CC(=O)NN=C1c1ccc(NN=C(C#N)C#N)cc1` [Levosimendan], the “z-score of subpopulation abundance” value is -0.16. Regarding `CCN1CCC[C@H]1CNC(=O)c1cc(S(N)(=O)=O)ccc1OC` [Levosulpiride], the “z-score of subpopulation abundance” value is -0.4. For `CC[C@H]1OC(=O)[C@H](C)[C@@H](O[C@H]2C[C@@](C)(OC)[C@@H](O)[C@H](C)O2)[C@H](C)[C@@H](O[C@@H]2O[C@H](C)C[C@H](N(C)C)[C@H]2O)[C@](C)(O)C[C@@H](C)CN(C)[C@H](C)[C@@H](O)[C@]1(C)O` [Azithromycin], the “z-score of subpopulation abundance” value worked out at 0.82. On to `Clc1ccccc1C(c1ccccc1)(c1ccccc1)n1ccnc1` [Clotrimazole], for which the “z-score of subpopulation abundance” value was -2.83. As to `CO/N=C(\C(=O)N[C@@H]1C(=O)N2C(C(=O)O)=C(CSc3nc(=O)c(O)nn3C)CS[C@H]12)c1csc(N)n1` [Ceftriaxone Sodium Trihydrate], the “z-score of subpopulation abundance” value turned out to be 2.07. `C[C@H](NCc1ccc(OCc2cccc(F)c2)cc1)C(N)=O` [Safinamide]: the “z-score of subpopulation abundance” value was -0.58.

For the compound `CCOC(=O)C1=C(C)NC(C)=C(C(=O)OC)C1c1cccc(Cl)c1Cl` (configuration not stated) [Felodipine], the “z-score of subpopulation abundance” value is 1.68. For the compound `C[C@@H](O)[C@H]1C(=O)N2C(C(=O)O)=C([C@H]3CCCO3)S[C@H]12` [Faropenem Sodium], the “z-score of subpopulation abundance” value is -0.03.

Take `O=C1CCc2cc(OCCCCc3nnnn3C3CCCCC3)ccc2N1` [Cilostazol]: the “z-score of subpopulation abundance” value is 0.75. `Nc1nc2ccc(OC(F)(F)F)cc2s1` [Riluzole]: the “z-score of subpopulation abundance” value stood at 0.43.
